Screens deposited in PubChem by National Center for Advancing Translational Sciences (NCATS).
Sampled rows, rich in hits. Any-hit rate of the full collection: about 21%.
Pf growth 48h – P. falciparum growth inhibition at 48 hours (one generation). 310,000 tested, 5.9% active. AID 504832. P. falciparum luciferase growth in erythrocytes, 48 h. Potency, µM (titrated, usually from 28.7 µM), most hits filed as inhibitors
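Luciferase-expressing P. falciparum in infected erythrocytes (2% hematocrit, 0.1% parasitemia final) in RPMI 1640/0.5% Albumax were exposed to compound for 48 hours at 37 C, 5% CO2; growth read as luminescence.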
Shiga inhibitor – blocks Shiga toxin action in Vero cells. Vero cells, Shiga toxin protein synthesis inhibition reporter. 290,000 tested, 9.2% active. AID 2315. inhibition, % at 38.7 µM; in the data active means inhibition mostly above about 28%, no sharp cut-off; inactive means mostly below about 43%
Cycloheximide cs – counter-screen for Shiga toxin inhibitors: cycloheximide protein synthesis inhibition. cell reporter, cycloheximide protein synthesis inhibition counterscreen. 300,000 tested, 12% active. max response, %; in the data active means max response mostly above about 13%, no sharp cut-off; inactive means mostly below about 14%; further: read at 38.3 µM for the half of the compounds with a filed dose
Pf growth 96h – inhibits malaria parasite growth, 96 h | P. falciparum luciferase reporter growth, 96 h | Potency, µM (highest dose often 28.7 µM), most hits filed as inhibitors | 320,000 tested, 6.9% active
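Luminescence readout: decreased luciferase signal marks inhibited growth of reporter-expressing P. falciparum in infected red cells (2% hematocrit, 0.05% parasitemia final), exposed to compound two generations (96 h, 37 C, 5% CO2).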
Each line names hits and unclear results; the compound was inactive in the other large screens. Unless noted, the call rests on the fitted dose curve; in most records, active means well fitted inhibition curve with a large enough effect; inconclusive means small, poorly fitted or top-dose-only effect, or another doubt; inactive means no such curve, though single readings can be large or run the other way.

COc1cccc(CNC(=O)CCC2CCCN(C(=O)c3cccnc3SC)C2)c1 (configuration not stated)	none
CC(C)CCNC(=O)c1ccc(OC2CCN(S(=O)(=O)N(C)C)CC2)cc1	Cycloheximide cs 40
O=C(Nc1cccc(O)c1)c1cccc(S(=O)(=O)Nc2cccc(O)c2)c1	Pf growth 96h 1.9µM (no result: Shiga inhibitor)
O=C1NC(=O)/C(=C\c2ccccc2OCc2ccc([N+](=O)[O-])cc2)N1	Pf growth 96h 11.7µM
Cc1ccccc1NS(=O)(=O)c1nnc(NC(=O)c2ccccc2C)s1	none
CCN1CCC2(CC1)Oc1c(OC)cccc1C1CC(c3cccnc3)=NN12 (configuration not stated)	Shiga inhibitor 55, Cycloheximide cs 44
CCOC(=O)Cc1ccc(NCc2ccc(Cl)cc2)cc1	Pf growth 96h inconclusive
Cc1ccc(S(=O)(=O)N2CCN(C(=O)c3ccc4nc[nH]c4c3)CC2)cc1	Pf growth 48h inconclusive (no result: Shiga inhibitor, Cycloheximide cs)
Cc1ccc(/C=C/C(=O)NCCCc2ccccc2)cc1	Cycloheximide cs 19
Cc1cc(C)cc(OCCCOc2cccc3cccnc23)c1	none
O=C(Nc1ccccc1)c1ccc(NC(=O)C2CC2)cc1	Shiga inhibitor 42, Cycloheximide cs 32
O=C(CCc1ccccn1)N1CCCC(N2CCN(c3cccc(C(F)(F)F)c3)CC2)C1 (configuration not stated)	Pf growth 48h inconclusive, Pf growth 96h inconclusive
CCOc1ccc(/C=C2/C(=O)N(c3ccc(OC)cc3)C(=S)N2CC(=O)OC)cc1OCC	Pf growth 48h inconclusive, Shiga inhibitor 12, Cycloheximide cs 30, Pf growth 96h inconclusive
COc1ccccc1CNCCc1ccc(F)cc1	none (no result: Pf growth 48h)
CC(C)CC1(C)NC(=O)N(CC(=O)Nc2ccc3c(c2)CCC3)C1=O (configuration not stated)	none
Cc1ccc(CNC(=O)COC(=O)c2nc(-c3ccccc3)oc2C)cc1	none (no result: Shiga inhibitor, Cycloheximide cs)
CC(=O)Nc1ccc(S(=O)(=O)N2CCN(c3nc4ccccc4n3CC(C)C)CC2)cc1	Pf growth 48h inconclusive
CCN(CC)CCOC(=O)c1ccc(NC(=O)c2ccc(Cl)c(S(=O)(=O)N3CCCCCC3)c2)cc1	Pf growth 48h inconclusive, Pf growth 96h 4.1µM
CCn1cc(C(=O)Nc2ccccc2)c(=O)c2ccc(C)nc21	none
NC1=NC(=O)/C(=C/c2ccc(-c3ccc(S(N)(=O)=O)cc3)o2)S1	none
CC(NS(=O)(=O)c1cccc(Cl)c1)C(=O)Nc1ccc(-c2nc3ccccc3s2)cc1 (configuration not stated)	Pf growth 48h inconclusive, Cycloheximide cs 38 (no result: Pf growth 96h)
CC(OC(=O)CCN=C1NS(=O)(=O)c2ccccc21)C(=O)Nc1ccccc1F (configuration not stated)	none (no result: Shiga inhibitor, Cycloheximide cs)
CN1C(=O)C[C@@H](C(=O)N[C@@H](Cc2cnc[nH]2)C(=O)N2CCC[C@H]2C(N)=O)NC1=O	none (no result: Shiga inhibitor, Cycloheximide cs)
CCn1cc(Cl)c(C(=O)Nc2ccc3c(c2)OCCO3)n1	Shiga inhibitor 168, Cycloheximide cs 44
CC(C)(C)OC(=O)N1CCC(c2c(C(=O)N3CCN(C4CCCCC4)CC3)cnn2-c2ccccc2)CC1	Pf growth 48h inconclusive, Pf growth 96h inconclusive
Cc1ccc(SC[C@H](Cc2ccccc2)N2CCN(C)CCC2=O)cc1	Pf growth 48h 11.7µM, Pf growth 96h inconclusive
O=C(NCC1CCCO1)C(=Cc1cccc([N+](=O)[O-])c1)C(=O)NCC1CCCO1 (configuration not stated)	Pf growth 48h inconclusive, Pf growth 96h 13µM
O=[N+]([O-])c1ccc([As](=O)(O)O)cc1	Pf growth 48h 3.01µM, Pf growth 96h 1.69µM (no result: Shiga inhibitor, Cycloheximide cs)
C=C(C)CNC(=O)c1ccc(OC2CCN(S(=O)(=O)N(C)C)CC2)cc1	Cycloheximide cs 20, Pf growth 96h 13µM
CC(C)(C)c1ccc(OCC(=O)NCCN2CCOCC2)cc1	none
C[C@H]1CCC2[C@](C)(CO)[C@@H](O)CC[C@]2(C)[C@@]12CCC(CO)(CCO)O2 (some centres not stated)	none
COC(=O)c1nc2ccc(N3CCOCC3)cc2c(C)c1C(=O)OC	Shiga inhibitor 57
O=C(Nc1ccc(OC(F)(F)F)cc1)c1ccc2ccccc2n1	Cycloheximide cs 41.9
COCc1c(C(=O)NCC2COc3ccccc3O2)oc2ccccc12 (configuration not stated)	Pf growth 48h 12µM, Pf growth 96h inconclusive (no result: Shiga inhibitor, Cycloheximide cs)
CN(C)c1ccc(/C=C2\SC(=O)N(CC(O)Cn3c4ccccc4c4ccccc43)C2=O)cc1 (configuration not stated)	Pf growth 48h inconclusive
COC(=O)C(/C=N/O)NC(=O)c1ccccc1 (configuration not stated)	Pf growth 48h inconclusive, Pf growth 96h inconclusive
COc1cccc(S(=O)(=O)NCC(=O)Nc2ccc(C(C)(C)C)cc2)c1	Pf growth 48h inconclusive, Pf growth 96h inconclusive
Cc1cc(C(=O)Nc2ccncc2)c2ccccc2n1	Pf growth 48h inconclusive, Pf growth 96h 13µM
CC1CCc2nc(/C(C#N)=C/c3cccnc3)sc2C1 (configuration not stated)	Shiga inhibitor 145, Cycloheximide cs 52
CCCOc1ccc(-c2csc(NC(=O)CN3C(=O)CCC3=O)n2)cc1	none
